According to PubChem BioAssay (NCATS):
Records with an inconclusive call do not appear. Entries that show only a call come without a potency. Calls of active or inactive are those of the source. Calls follow the shape of the full dose curve.

Experiment: Cytotoxicity counterscreen for inhibitors of SARS-CoV-2 cell entry (AID 1645845); also: nearly all actives have a fitted effect of over 50% in size
Conditions: cell viability (SARS-CoV-2 entry assay cells); series mostly up to 57.1 µM
Summary of the method: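 ATP-content luminescence (ATPLite 1step, 15 min RT) read after 48 h compound exposure of Expi293F cells stably expressing human ACE2; normalized to cells-only wells and media-only wells.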
Potency is read from the fitted curve at half-maximal effect.

| SMILES | Potency |
| --- | --- |
| CN(CCOc1ccc(C[C@H](Nc2ccccc2C(=O)c2ccccc2)C(=O)O)cc1)c1ccccn1 | inactive |
| CC1=C(/C=C/C(C)=C/C=C/C(C)=C/C=C/C=C(C)/C=C/C=C(C)/C=C/C2=C(C)CCCC2(C)C)C(C)(C)CCC1 | inactive |
| CC1(C)C(=O)N(c2ccc(C#N)c(C(F)(F)F)c2)C(=S)N1Cc1ccc(-c2cn[nH]n2)cc1 | inactive |
| COc1cc(/C=C/C(=O)CC(=O)/C=C/c2ccc(O)c(OC)c2)ccc1O | 31.6 µM (active) |
| Cn1c(CCCCCCC(=O)NO)nc2cc(N(CCCl)CCCl)ccc21 | inactive |
| CN1CCN(c2ncc(-c3cc(Cl)cc(Cl)c3Cl)c(N)n2)CC1 | inactive |
| O=C(NCc1ccccc1)c1csc(Nc2ccncn2)n1 | inactive |
| CON(C)C(=O)N1N=C(c2cc(F)ccc2F)S[C@@]1(CCCN)c1ccccc1 | inactive |
| CC[C@H](CC[C@@H](C)[C@H]1CC[C@H]2[C@@H]3CC=C4C[C@@H](O)CC[C@]4(C)[C@H]3CC[C@]12C)C(C)C | inactive |
| C[C@H]1[C@H](C)CC[C@]2(C(=O)O)CC[C@]3(C)C(=CC[C@@H]4[C@@]5(C)C[C@@H](O)[C@H](O)[C@@](C)(CO)[C@@H]5CC[C@]43C)[C@H]12 | inactive |
